Source: PubChem BioAssay AID720517 (National Center for Advancing Translational Sciences (NCATS), 2013)
Inconclusive results are not listed. Where a call stands in place of a potency, no number is given. Activity calls are given as the source filed them. Calls come from the whole dose curve; as a rule, active = well fitted activation curve with a large enough effect; inconclusive = small, poorly fitted or top-dose-only effect; inactive = flat fitted curve, though single readings scatter.

Test: qHTS for Inhibitors of Cell Surface uPA Generation: FP59 Counterscreen for Cherry-picked Compounds
Conditions: FP59 anthrax toxin cytotoxicity counterscreen, cells; series mostly up to 115 µM

SMILES	Potency
CCOC(=O)C1CCCN(CC(=O)Nc2ccc(C(=O)Nc3ccccc3OC)cc2)C1 (configuration not stated)	inactive
CCc1nnc(NC(=O)CSc2nnnn2-c2cccc(C(C)=O)c2)s1	inactive
CCCCNc1nnc(SCC(=O)c2c(N)n(CCC)c(=O)[nH]c2=O)s1	inactive
CCS(=O)(=O)N1CCC(C(=O)NCc2ccc(OC)cc2OC)CC1	inactive
CCCOC(=O)CSC1=C(C#N)C(c2ccccc2Cl)CC(=O)N1 (configuration not stated)	inactive
CC1CCCN(S(=O)(=O)c2cccc([N+](=O)[O-])c2)C1 (configuration not stated)	inactive
C=CCn1c(SCCN2C(=O)c3ccccc3C2=O)nc2scc(-c3ccc(F)cc3)c2c1=O	inactive
Cc1cccc(N2CCN(Cc3ccc(Br)o3)CC2)c1C	inactive
COC(=O)CNC(=O)COC(=O)/C=C/c1ccccc1[N+](=O)[O-]	inactive
Cc1cc(C)n(CCCNC(=O)c2ccc(C)o2)n1	inactive
O=C(CN1CCOC1=O)N1CCCC(Nc2ccc(F)c(F)c2)C1 (configuration not stated)	inactive
O=S(=O)(c1ccc2nc(N3CCN(c4ccccc4)CC3)ccc2c1)N1CCCCC1	inactive
CCOc1ccc(N(CC(=O)Nc2ccc(CC)cc2)S(=O)(=O)c2c(C)[nH]c(=O)[nH]c2=O)cc1	inactive
Cc1cc2[nH]c(=O)c(=O)[nH]c2cc1S(=O)(=O)NC1CCC(C)CC1 (configuration not stated)	inactive
C/C(=N\NC(=O)c1ccccc1)c1c(C)[nH]n(-c2ccccc2)c1=O	inactive
Clc1ccc(C2=NN=C3COc4ccccc4N3C2)cc1	inactive
Oc1c(N=NC(=S)Nc2ccccc2F)c2ccccc2n1Cc1ccccc1Cl	inactive
